# Shown are actives, neighbours in structure and some others; about 2.9% of the full set was active somewhere.
# IP6K1 inhibitor = blocks human inositol hexakisphosphate kinase 1; Q92551; IP6K1 kinase, ADP-Glo luminescence, 2 h; stronger effect = lower value; activity change, % (series mostly up to about 58 µM); 140,000 compounds, 0.81% hits; AID 1645851; in the data active means activity change below about -25%; further: on the % scale 0 is the no-effect control and ±100 the full control effect
# Target sequence (Q92551 whole entry, looked up): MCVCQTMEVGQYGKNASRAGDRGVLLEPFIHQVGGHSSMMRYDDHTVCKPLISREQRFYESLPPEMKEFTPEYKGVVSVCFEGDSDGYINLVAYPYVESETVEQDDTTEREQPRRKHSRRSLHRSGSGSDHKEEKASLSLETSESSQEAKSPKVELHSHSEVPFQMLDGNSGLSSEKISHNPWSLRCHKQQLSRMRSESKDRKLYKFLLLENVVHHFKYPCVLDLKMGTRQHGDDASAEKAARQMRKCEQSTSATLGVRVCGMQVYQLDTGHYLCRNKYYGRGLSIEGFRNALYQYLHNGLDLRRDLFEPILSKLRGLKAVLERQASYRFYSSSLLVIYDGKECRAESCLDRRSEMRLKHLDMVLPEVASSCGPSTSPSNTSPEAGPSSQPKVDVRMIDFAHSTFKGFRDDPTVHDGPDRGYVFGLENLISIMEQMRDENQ
#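 ADP-Glo luminescence measures ADP made by human IP6K1 during a 2 h RT reaction with ATP/IP6 (mix at 1.3 mM/130 uM); top library doses 57.5 and 19.1 uM final.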
# SNCA viab count = reduces viability of HEK-293 SNCA reporter cells; HEK-293-SNCA-luc viability, GF-AFC fluorescence, 24 h; Potency, µM (highest dose often 57.1 µM), without a hit: at the highest dose activity change, negative = cytotoxicity, usual class: cytotoxic; 150,000 compounds, 0.12% hits;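 further: potency means the concentration at half of the fitted maximal effect; 0% = DMSO-treated cells and -100% = medium-only wells without cells; nearly all actives have a fitted effect of over 30% in size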
#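 HEK-293-SNCA-luc cells (1500/well) plated 24 h, then exposed 24 h to a dilution series; GF-AFC added 30 min at 37C, fluorescence 405/540 nm; normalised to medium-only and DMSO wells, Hill fit.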
# KDM5B inh = blocks human KDM5B histone demethylase activity; KDM5B demethylase, FDH-coupled NADH fluorescence (FDH is formaldehyde dehydrogenase); Potency, µM (series often up to 57.7 µM), actives largely listed as inhibitors; 220,000 compounds, 2.6% hits; AID 1347165; further: potency means the concentration at half of the fitted maximal effect; 0% is about no effect; nearly all actives have a fitted effect of over 70% in size
#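 Measured: NADH fluorescence change, 30 min, RT. System: KDM5BΔAP 200 nM final, H3K4me3 peptide, α-KG, Fe(II), ascorbate, NAD⁺ plus FDH, pH 7.5 HEPES. Compounds: titrated, 10 min pre-incubation with enzyme.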
# SNCA expr inh = reduces expression of the alpha-synuclein gene; HEK-293 SNCA-luciferase knock-in, luminescence, 24 h; Potency, µM (highest dose often 57.2 µM), inactives show at the highest dose activity change, negative = inhibition, hits mostly inhibitors; 140,000 compounds, 0.17% hits; AID 1671194;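 further: potency means the concentration at half of the fitted maximal effect; plate controls were DMSO cells for no effect and cell-free wells for full effect; nearly all actives have a fitted effect of over 45% in size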
# * marks the source's active call; other numbers are inactive results; i = inactive; ? = inconclusive; nt = not tested or not shown; ! = repeats disagree; [ ] = dose if it differs, or a comment. Unless noted, the call rests on the fitted dose curve; in most records, active means well fitted curve in the direction sought with a large enough effect; inconclusive means small, poorly fitted or top-dose-only effect, or another doubt; inactive means no such curve, though single readings can be large; an effect the other way counts as inactive or inconclusive.
SMILES,IP6K1 inhibitor,SNCA viab count,KDM5B inh,SNCA expr inh
CCNC(=O)Nc1cc(S(=O)(=O)N2CCOCC2)ccc1NCC1CCCO1 (centres undefined),nt,nt,i,nt
CCN(CCO)c1nc2sc(C)c(C)c2c2nc(-c3ccccc3)nn12,nt,nt,i,nt
COc1nc(C(=O)N2CCC(NC(=O)C3CC3)CC2)cc2ccccc12,nt,nt,i,nt
COc1cc(F)ccc1-c1nc(-c2c(C)noc2C)cc2[nH]c(C)cc12,-24.4,-12.0%[87.6 µM],35.5µM*,56.2%[87.6 µM]
CCCCc1nc2cc(C=CC(=O)NO)ccc2n1CCN(CC)CC,nt,-20.7%,nt,17.7%
CC(=O)Oc1cc2c(s1)CCN([C@H](C(=O)C1CC1)c1ccccc1F)C2,-1.9,-14.9%,nt,nt
Cc1cccc(N2CCN(C(=O)c3noc(-c4ccc[nH]c4=O)n3)CC2)c1,9.8,4.9%,28.2µM*,5.6%
O=c1[nH]nc(SCc2ccccc2Cl)n1-c1ccc2c(c1)OCCO2,nt,nt,i,nt
Cc1nnnn1Cc1ccc(C(=O)N2CCc3nc(-c4cn[nH]c4)[nH]c3C2)cc1,4.6,8.6%,i,-4.4%
Cc1cccc(CNS(=O)(=O)c2csc(C(N)=O)c2)c1,-7.8,9.8%,i,?
FC(F)(F)c1ccc(N2CCC(N[C@@H]3C[C@@H]4OCC[C@@H]43)CC2)nc1,5.4,6.1%,20µM*,-13.9%
COCC(=O)N1CC[C@H](c2nnc(-c3ccc(C)cc3)o2)C1,13.5,-0.1%[87.6 µM],i,7.4%[87.6 µM]
COc1cc(CN2CCc3nn(C)c(=O)n3CC2)ccc1OC(C)C,12.6,9.4%,i,15.9%
CC(C)C(NC(=O)c1ccc(S(=O)(=O)N(C)C)cc1)c1ccc2c(c1)OCCCO2 (centres undefined),nt,nt,i,nt
Cc1csc(CN2CCCC(c3n[nH]c(=O)n3-c3ccccc3)C2)n1 (centres undefined),5.9,-0.6%,i,4.0%
COCC(=O)N1CCCN(c2nc3ncccc3o2)CC1,-8.4,3.6%[87.6 µM],28.2µM*,4.7%[87.6 µM]
CN(CC(=O)N1CCn2nc(Cc3ccccc3)cc2C1)Cc1ccncc1,21.1,-9.1%,14.1µM*,2.2%
O=C(c1ccoc1)N1CCC(Nc2cccn3ncnc23)CC1,13.2,1.9%,12.6µM*,-11.0%
COc1ccc(-c2nnc(SCC(=O)N(C)C3CCCCC3)o2)cc1,nt,nt,i,nt
COc1cccc(-c2nc(N3CCOCC3)cc3c2CN(Cc2ccccc2)C3=O)c1OC,7.7,-2.4%,31.6µM*,-1.8%
O=C(Nc1cccc(OC(F)(F)F)c1)C1(CCO)CCN(c2ncccn2)C1 (centres undefined),5.2,-20.2%,25.1µM*,?
O=C(O)c1ccc(CN2CCC(c3cc(N4CCCC4)ncn3)CC2)cc1,4.5,-2.0%,i,40.7%
CS(=O)(=O)N1CC(C(=O)Nc2ccc(N3CCOCC3)cc2)C2(CCCCC2)C1 (centres undefined),31.0,-5.1%,i,-6.2%
Cc1cccc(C(C(=O)N(C)Cc2ccon2)N(C)C)c1 (centres undefined),10.6,5.7%,i,-3.9%
Cc1cn2nc(C(=O)NCc3ccc(F)cc3F)cc2c(N(C)Cc2ccccc2)n1,0.2,7.9%,i,-28.4%
SMILES,IP6K1 inhibitor,SNCA viab count,KDM5B inh,SNCA expr inh
Cc1cc(C)n(CC(=O)N[C@@H]2CN(Cc3ccccc3)C[C@H]2CN(C)C)c(=O)n1,-3.0,2.6%,8.91µM*,15.2%
Cn1c(SCC(=O)Nc2ccc(NC(=O)c3ccccc3)cc2)nnc1-c1ccncc1,nt,nt,i,nt
COc1cc(Br)c(Nc2nc(-c3c(C)nc4ncccn34)cs2)c(Br)c1,-12.7,5.97µM*,nt,nt
Cn1nc(C(=O)NCCc2ccc(Cl)cc2)c2c1-c1ccccc1SC2,5.6,-3.3%,?,?
Cc1ccc(C)c(NC(=O)CSc2nc3c(c(=O)[nH]2)CCCC3)c1,nt,nt,i,nt
COc1ccc(C2(C(=O)NC3CCCN(c4ncccn4)C3)CC2)cc1 (centres undefined),-6.2,-0.6%,22.4µM*,31.8%
COc1ccc(-c2noc([C@@H]3CCCN3C(=O)Cc3ccc(F)cc3)n2)cc1,0.0,-24.4%,i,41.7%
COc1ccc(C2Cn3nnc(-c4noc(-c5ccc(C)cc5C)n4)c3CO2)cc1 (centres undefined),1.8,10.4%,?,-7.7%
Cc1ccccc1C(=O)NCc1nnc2cc(-c3nc(C4CC4)no3)ccn12,5.9,-24.1%,28.2µM*,?
CC(C)c1nnc(NC(=O)c2nc(S(=O)(=O)Cc3ccccc3)ncc2Cl)s1,-2.6,22.4µM*,?,?
